Prx2 Sm inh = blocks S. mansoni peroxiredoxin 2 enzymatic activity; S. mansoni Prx2 activity coupled to TGR/GSH (TGR is thioredoxin glutathione reductase), NADPH fluorescence loss, qHTS; Potency, µM; 65,000 compounds, 0.07% hits; AID 448
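Coupled assay in which S. mansoni TGR passes NADPH reducing equivalents via glutathione to Prx2, which reduces H2O2. Compounds were preincubated 15 min at room temperature with 25 nM TGR/50 nM Prx2 mix. Kinetic NADPH fluorescence loss (ex 365/em 450 nm) was monitored.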
AmpC det inh = inhibitors of E. coli AmpC beta-lactamase with detergent; 71,000 compounds, 0.09% hits; Potency, µM (top dose mostly 28.7 µM); AID 584; purified AmpC, nitrocefin hydrolysis with detergent; P00811; active = well fitted curve in the direction sought with a large enough effect; inconclusive = small, poorly fitted or top-dose-only effect
Target sequence (P00811 whole entry, looked up): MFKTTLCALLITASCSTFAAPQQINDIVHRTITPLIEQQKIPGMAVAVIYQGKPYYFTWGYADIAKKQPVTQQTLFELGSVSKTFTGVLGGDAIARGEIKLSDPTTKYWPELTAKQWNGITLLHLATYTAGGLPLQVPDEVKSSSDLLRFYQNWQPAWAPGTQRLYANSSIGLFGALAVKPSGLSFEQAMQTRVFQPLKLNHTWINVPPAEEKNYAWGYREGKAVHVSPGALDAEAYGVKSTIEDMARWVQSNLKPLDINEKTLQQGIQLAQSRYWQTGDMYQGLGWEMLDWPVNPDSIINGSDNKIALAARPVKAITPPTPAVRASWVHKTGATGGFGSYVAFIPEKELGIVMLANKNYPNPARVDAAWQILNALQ
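E. coli AmpC (5.3 nM) in 20 mM phosphate pH 7.0 with 0.01% Triton X-100, preincubated 15 min RT with compound; nitrocefin (2 uL of 800 uM stock) hydrolysis followed by 480 nm absorbance every 20 s over 4 min.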
Anthrax LT inh = blocks cellular internalization of anthrax lethal toxin; Potency, µM (series often up to 40 µM), actives largely listed as inhibitors; AID 912; Cells, anthrax lethal toxin internalization, FRET ratio (460/530); 70,000 compounds, 0.67% hits; also: nearly all actives have a fitted effect of over 50% in size
AmpC nodet inh = blocks E. coli AmpC beta-lactamase in absence of detergent; P00811; AmpC nitrocefin hydrolysis, absorbance 480 nm, no detergent; Potency, µM (doses to about 28.7 µM); 71,000 compounds, 1.8% hits; AID 585
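AmpC, 20 mM phosphate pH 7.0; 15 min cpd preinc, RT; start with nitrocefin (800 uM stock); A480 kinetic read, 20 s intervals, 4 min. No-enzyme wells = negative control.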
Numbers stand for hits; . = inactive; ? = inconclusive; / = no result shown; [ ] = another dose, or the depositor's remark. The list is not random: actives were taken first. Their share in the collection is about 2.6%. Unless noted, calls follow the shape of the full dose curve.

SMILES	Prx2 Sm inh	AmpC det inh	Anthrax LT inh	AmpC nodet inh
CO[C@]1(NC(=O)C2SC(=C(C(N)=O)C(=O)O)S2)C(=O)N2C(C(=O)O)=C(CSc3nnnn3C)CS[C@H]21 (stereo not given in full)	.	2µM	0.5µM	?
CCN1CCN(c2ncnc3ccc(Br)cc23)CC1	.	.	.	.
C/C=C/OC(=O)NC(c1ccccc1)[C@@]1(C(=O)OC)CCCC1=O (stereo not given in full)	/	/	.[8 µM]	/
Cn1c(Cn2c(=O)sc3ccccc32)nnc1SCC(=O)N1CCCC1	.	.	.	4µM[single pt active]
O=C(c1ccc(N2CCCCS2(=O)=O)cc1)N1CCN(c2ccc(N3CCOCC3)nn2)CC1	.	.	.	3.98µM[single pt active]
CCCC/C=C/C(NC(=O)c1cccs1)c1ccccc1 (stereo not given)	.	.	?	.
O=C(CCc1ccc(S(=O)(=O)N2CCCCC2)cc1)c1nnc(-c2ccccc2)o1	.	.	.	20µM[single pt active]
C=C(C)[C@H]1[C@H]2OC(=O)[C@@H]1[C@]1(O)C[C@H]3O[C@]34C(=O)O[C@H]2[C@]14C	.	.	.	.
Cc1ccc2oc(-c3cccc(NC(=O)C4CCCO4)c3)nc2c1 (stereo not given)	.	.	.	.
O=C(NCCN1C(=O)C2C3C=CC(C3)C2C1=O)Nc1ccc(Br)cc1 (stereo not given)	.	.	.	3.98µM[single pt active]
CC(C)[C@H]1C(=O)C(C(N)=O)=C(O)[C@]2(O)C(=O)C3=C(O)c4c(O)ccc(N(C)C)c4C[C@H]3C[C@@H]12	.	.	.	.
O=[N+]([O-])c1ccc(O[C@H]2O[C@@H](CO)[C@@H](O)[C@@H](O)[C@@H]2F)c([N+](=O)[O-])c1	.	.	.	.
C[C@@H]1C[C@H](OC(=O)[C@@H](O)c2ccccc2)CC(C)(C)N1C	.	.	.[3.58 µM]	.
O=C(NCc1ccc2c(c1)OCO2)Oc1ccccc1	.	.	.	3.98µM[single pt active]
Cc1ccc(CNc2ccc(N3CCOCC3)cc2)s1	.	.	.	.
Clc1cccc(-c2nc(-c3ccccn3)no2)c1	.	.	.	.
Cc1c(O)ccc(C(=O)COc2ccccc2F)c1O	.	.	10µM	.
COc1ccc2c(c[n+](C)c3c4cc5c(cc4ccc23)OCO5)c1OC	.	.	25.1µM	.
[N-]=[N+]=CC(=O)COC(=O)c1ccccc1	.	.[5.75 µM]	?	.[5.75 µM]
CCc1cccc(OCC(=O)Nc2ccc(S(=O)(=O)Nc3onc(C)c3C)cc2)c1	.	.	.	3.98µM[single pt active]
COc1cccc(-c2nn(C)c3sc(C(=O)N4CCOCC4)cc23)c1	.	.	.	.
C=C(C)C(O)/C=C/c1ccc(Br)cc1 (stereo not given)	/	/	.[8 µM]	/
O=C(COc1ccc(Cl)cc1)Nc1nc(-c2cccs2)cs1	.	.	10µM	?
Cc1cc(NS(=O)(=O)c2ccc(NC(=O)Cc3cccs3)cc2)no1	.	.	.	.
CCc1cc2c(=O)n(Cc3ccco3)c(SCc3c(C)noc3C)nc2s1	.	.	10µM	.
SMILES	Prx2 Sm inh	AmpC det inh	Anthrax LT inh	AmpC nodet inh
Cc1ccc(OCC(=O)Nc2ccc(S(=O)(=O)Nc3onc(C)c3C)cc2)cc1	.	.	.	.
CC(CCc1ccco1)NC(=O)Cn1ncc2c(=O)oc3ccccc3c21 (stereo not given)	.	.	.	4µM[single pt active]
O=C(Cn1c(=O)sc2ccccc21)Nc1ccc(S(=O)(=O)N2CCCCC2)cc1	.	.	.	6.31µM
Cc1cccc(CNc2ncnc3[nH]ncc23)c1	.	.[5.75 µM]	.[8 µM]	.[5.75 µM]
CN(C)c1ccc(C(=O)Nc2nc3c(s2)CCCC3)cc1	.	.	12.6µM	.
CN(C)c1nc(N2CCCCC2)nc(N2CCCCC2)n1	.	.	.	4µM[single pt active]
COc1cccc(-c2nc(NCc3ccccc3OC)c3ccccc3n2)c1	.	.	13µM	.
COc1ccccc1CNc1ncnc2ccc(-c3ccccc3C#N)cc12	.	.	?	.
COC(=O)[C@H]1[C@@H]2C[C@H]3c4[nH]c5ccccc5c4CCN3C[C@@H]2CC[C@@H]1O	.	.	.	.
COc1cc2c(cc1OC)-c1nnnn1C(C)(C)C2	/	.	.	.
CCOc1ccc(Cn2nnc(C(=O)Nc3cc(OC)cc(OC)c3)c2N)cc1	.	.	.	3.16µM
C=C1CC[C@@H](O)C/C1=C/C=C1\CCC[C@]2(C)[C@@H]1CC[C@H]2[C@@H](C)/C=C\[C@@H](C)C(C)C	.	.	?	.
O=C(Nc1ccc2snnc2c1)N1CCSCC1	/	.	.	.
COc1ccc(-n2c(=O)c(-c3ccccc3)nc3cnc(N4CCOCC4)nc32)cc1	.	.	?	.
O=Cc1ccc(C(=O)O)cc1	/	.	.	.

Assay outcomes deposited in PubChem by National Center for Advancing Translational Sciences (NCATS).
